Results published in PubChem BioAssay AID1224921 (Broad Institute, 2016).
The whole screen tested about 1,400 compounds, of which about 350 (25%) were called active. Another 2% or so got no clear call; they are omitted. The rule behind the calls is not given here. These entries were drawn from the full list. Potency and affinity values are given separately.

Test: inhibitors of Clostridioides difficile proliferation – 4-point retest, confirmation (AID 1224921);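 note: plate controls were DMSO wells for no effect and levofloxacin 16 µg/mL wells for full effect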
Conditions: Clostridioides difficile clinical isolate growth, OD600, 24 h, stronger effect = lower value; at 30 µM unless noted

Max activity, inactive:
N#C[C@H]1[C@@H](c2ccc(C#Cc3ccccc3F)cc2)[C@@H](CO)N1C(=O)C1CCC1 -4.04%
N#C[C@@H]1[C@@H](c2ccc(C#Cc3cccc(F)c3)cc2)[C@H](CO)N1C(=O)C1CCC1 24.5% [at 0.5 µM]
COc1ccccc1C#Cc1ccc([C@@H]2[C@@H](C#N)N(C(=O)C3CCCCC3)[C@H]2CO)cc1 30.9%
COc1cccc(C#Cc2ccc([C@H]3[C@@H](CO)N(C(=O)C4CCC4)[C@H]3C#N)cc2)c1 29% [at 8 µM]
COc1ccccc1C#Cc1ccc([C@H]2[C@@H](C#N)N(C(=O)C3CCC3)[C@H]2CO)cc1 29.5% [at 8 µM]
COc1ccccc1C#Cc1ccc([C@@H]2[C@@H](CO)N(C(=O)C3CCCCC3)[C@H]2C#N)cc1 12.6% [at 1.95 µM]
COc1ccccc1C#Cc1ccc([C@H]2[C@@H](CO)N(C(=O)C3CC3)[C@H]2C#N)cc1 12.6%
COc1cccc(C#Cc2ccc([C@@H]3[C@@H](C#N)N(C(=O)C4CCCCC4)[C@H]3CO)cc2)c1 32.5%
C[C@H](C(=O)N(C)C[C@@H]1OCc2ccccc2-c2ccccc2C(=O)N([C@H](C)CO)C[C@H]1C)c1ccccc1 -11.2% [at 1.95 µM]
CCCC(=O)Nc1ccc2c(c1)C(=O)N(C)C[C@@H](OC)[C@H](C)CN(Cc1ccccc1)[C@@H](C)CO2 26.7%
O=C(C[C@H]1CC[C@H](NC(=O)C2CCOCC2)[C@@H](CO)O1)Nc1nccs1 -4.31% [at 1.95 µM]
C[C@H]1CN([C@@H](C)CO)S(=O)(=O)c2ccc(C#Cc3ccc(F)cc3)cc2O[C@@H]1CN(C)S(C)(=O)=O -17.5% [at 1.95 µM]
CCCC#Cc1ccc2c(c1)O[C@H](CN(C)Cc1ccncc1)[C@H](C)CN([C@@H](C)CO)S2(=O)=O -13.4% [at 8 µM]
CCCC(=O)Nc1ccc2c(c1)OC[C@@H](C)N(C(=O)c1ccccc1F)C[C@@H](C)[C@H](OC)CN(C)C2=O -11% [at 1.95 µM]
CO[C@@H]1CN(C)C(=O)c2cc(NC(=O)c3cccc(F)c3)ccc2OC[C@@H](C)N(C(C)=O)C[C@@H]1C 7.72%
C[C@@H]1CN([C@H](C)CO)C(=O)c2ccccc2-c2ccccc2CO[C@H]1CN(C)S(=O)(=O)c1ccc(Cl)cc1 34.1%
CCCN1C[C@H](C)[C@H](OC)CN(C)C(=O)c2cc(NC(=O)Nc3cccc(OC)c3)ccc2OC[C@@H]1C 17.5% [at 35 µM]
C[C@H]1CN([C@@H](C)CO)C(=O)c2cccc(NS(=O)(=O)c3ccccc3)c2O[C@H]1CN(C)Cc1ccc(Cl)c(Cl)c1 33.4%
C[C@H](CO)N1C[C@H](C)[C@H](CN(C)Cc2ccccc2)Oc2c(NS(C)(=O)=O)cccc2C1=O 24.8%
C[C@@H]1CN([C@@H](C)CO)C(=O)c2cccc(NS(C)(=O)=O)c2O[C@@H]1CN(C)Cc1ccccc1 -11.2% [at 8 µM]
C[C@@H]1CN([C@@H](C)CO)C(=O)c2cccc(NS(C)(=O)=O)c2O[C@H]1CN(C)Cc1ccccc1 16.6%
C[C@@H]1CN([C@@H](C)CO)C(=O)c2cc(NC(=O)Nc3ccc(C(F)(F)F)cc3)ccc2O[C@@H]1CN(C)Cc1ccc(Oc2ccccc2)cc1 30.2%
O=C(C[C@H]1C=C[C@H](NC(=O)c2ccncc2)[C@@H](CO)O1)Nc1ccc(-c2ccccc2)cc1 -5.7% [at 0.5 µM]
COc1ccc(COC[C@@]23Oc4ccccc4[C@@H](NC(=S)N2C)[C@H]3CO[Si](C)(C)C(C)(C)C)cc1 23.7%
O=C(C[C@H]1C[C@H]2c3cc(NC(=O)Nc4ccccc4)ccc3O[C@H]2[C@@H](CO)O1)NC1CCCC1 -20.3% [at 1.95 µM]
C[C@H]1CN([C@@H](C)CO)S(=O)(=O)c2ccc(C3=CCCCC3)cc2O[C@@H]1CN(C)Cc1cccnc1 31.2%
COc1cccc(NC(=O)N(C)C[C@H]2Oc3cc(C#CC4(O)CCCC4)ccc3S(=O)(=O)N([C@@H](C)CO)C[C@H]2C)c1 -5.35% [at 0.5 µM]
CO[C@H]1CN(C)C(=O)c2ccc(NC(=O)c3ccccc3F)cc2OC[C@@H](C)N(CC2CC2)C[C@@H]1C -8.61% [at 0.5 µM]
C[C@@H]1CN([C@@H](C)CO)C(=O)c2cc(NC(=O)Nc3cccc4ccccc34)ccc2O[C@@H](C)CCCCO[C@H]1CN(C)Cc1ccccc1 42%
COc1ccc(CN(C)C[C@@H]2OCCCC[C@@H](C)Oc3ccc(NC(=O)Nc4cccc5ccccc45)cc3C(=O)N([C@@H](C)CO)C[C@H]2C)cc1 29.5% [at 8 µM]
COc1ccc(CN(C)C[C@@H]2OCCCC[C@H](C)Oc3ccc(NC(=O)Nc4cccc5ccccc45)cc3C(=O)N([C@@H](C)CO)C[C@H]2C)cc1 25.5%
COc1ccc(CN(C)C[C@@H]2OCCCC[C@@H](C)Oc3ccc(NC(=O)Nc4cccc5ccccc45)cc3C(=O)N([C@H](C)CO)C[C@H]2C)cc1 17.7% [at 1.95 µM]
CC(C)(C)[S@@](=O)N1Cc2cc(C(=O)NCc3ccc4c(c3)OCO4)nc(-c3cccc(-c4cccnc4)c3)c2[C@H]1CCO 31.3% [at 35 µM]
O=C(C[C@@H]1C=C[C@H](NC(=O)c2cccnc2)[C@H](CO)O1)NCc1ccc(Cl)c(Cl)c1 -13.7% [at 1.95 µM]
Cc1ccc(-c2ccc3c(c2)O[C@@H](CN(C)Cc2cccnc2)[C@H](C)CN([C@@H](C)CO)S3(=O)=O)cc1 41.8%
C[C@H](NC(=O)C[C@@H]1CC[C@@H]2[C@H](COC[C@H](O)CN2C(=O)Nc2cc(Cl)cc(Cl)c2)O1)c1ccccc1 24.8% [at 8 µM]
C[C@H](NC(=O)C[C@@H]1CC[C@@H]2[C@H](COC[C@@H](O)CN2C(=O)Nc2cc(Cl)cc(Cl)c2)O1)c1ccccc1 14% [at 1.95 µM]
C[C@@H]1CN([C@@H](C)CO)S(=O)(=O)c2ccc(C#CCN(C)C)cc2O[C@H]1CN(C)C(=O)c1ccccc1F 7.9%
N#C[C@@H]1[C@@H](c2ccc(/C=C/c3ccccc3)cc2)[C@@H](CO)N1C(=O)C1CCC1 38.2% [at 35 µM]
COc1ccc(C(=O)Nc2ccc3c(c2)OC[C@H](C)N(C(C)=O)C[C@@H](C)[C@H](OC)CN(C)C3=O)cc1 -10.5%
C[C@H](CO)N1C[C@H](C)[C@@H](CN(C)S(C)(=O)=O)OCCCC[C@H](C)Oc2ccc(NC(=O)Nc3cccc4ccccc34)cc2C1=O 7.82%
COc1ccc(-c2ccc([C@H]3[C@@H](C#N)N(C(=O)C4CCCC4)[C@@H]3CO)cc2)cc1 25.1% [at 35 µM]
CCCC(=O)Nc1ccc2c(c1)C(=O)N(C)C[C@@H](OC)[C@H](C)CN(CC1CCOCC1)[C@@H](C)CO2 -8.25%
C[C@@H]1CN([C@H](C)CO)S(=O)(=O)c2ccc(C#CC3CC3)cc2O[C@H]1CN(C)Cc1ccncc1 29.7% [at 8 µM]
O=C(C[C@@H]1CC[C@H](NC(=O)CCN2CCCCC2)[C@@H](CO)O1)Nc1nccs1 -9.66% [at 1.95 µM]
C[C@@H]1CCCCO[C@H](CN(C)Cc2ccc(C(F)(F)F)cc2)[C@H](C)CN([C@@H](C)CO)C(=O)c2cc(NS(C)(=O)=O)ccc2O1 30.2%
O=C(C[C@H]1C=C[C@H](NC(=O)c2ccccn2)[C@@H](CO)O1)NCc1cc(F)cc(F)c1 -9.02% [at 8 µM]
O=C(C[C@H]1C[C@H]2c3cc(NC(=O)Nc4ccc(C(F)(F)F)cc4)ccc3O[C@H]2[C@@H](CO)O1)NCc1ccc2c(c1)OCO2 -6.78% [at 1.95 µM]
CO[C@@H]1CN(C)C(=O)c2cc(NS(=O)(=O)c3cn(C)cn3)ccc2OC[C@@H](C)N(Cc2cccc(C(F)(F)F)c2)C[C@H]1C 28.5%
Cc1noc(C)c1NC(=O)N[C@@H]1CC[C@H](CC(=O)Nc2ccc(-c3ccccc3)cc2)O[C@H]1CO 26.4%
O=C(Nc1ccc(F)cc1)Nc1ccc2c(c1)[C@H]1C[C@@H](CC(=O)N3CCCCC3)O[C@H](CO)[C@H]1O2 -19.5% [at 2.1 µM]
CCCN1C[C@@H](C)[C@@H](OC)CN(C)C(=O)c2cc(NC(=O)c3cccc(OC)c3)ccc2OC[C@H]1C -8.56% [at 0.5 µM]
CC(C)CC#Cc1ccc2c(c1)O[C@H](CN(C)CC1CC1)[C@H](C)CN([C@H](C)CO)S2(=O)=O 6.75%
COCC(=O)Nc1ccc2c(c1)OC[C@H](C)N(Cc1cncnc1)C[C@@H](C)[C@H](OC)CN(C)C2=O -11.5%
COc1ccc(CNC(=O)N(C)C[C@H]2OCc3ccccc3-c3c(n(C)c4ccccc34)C(=O)N([C@@H](C)CO)C[C@@H]2C)cc1 30.4%
C[C@H]1CN([C@@H](C)CO)C(=O)CCCn2nncc2CO[C@H]1CN(C)S(=O)(=O)c1ccc(Oc2ccccc2)cc1 10.4%
C[C@H](CO)N1C[C@H](C)[C@H](CN(C)C(=O)Nc2ccc(C(F)(F)F)cc2)Oc2ncc(C3=CCCC3)cc2C1=O 32.4%
C[C@H]1CN([C@@H](C)CO)C(=O)c2cc(NC(=O)Cc3ccccc3)ccc2O[C@H]1CN(C)C(=O)Nc1ccccc1 -15.5%
C[C@@H]1CN([C@@H](C)CO)C(=O)c2cc(NC(=O)Cc3ccccc3)ccc2O[C@@H]1CN(C)C(=O)Nc1ccccc1 -11.4% [at 0.5 µM]
C[C@@H]1CN([C@H](C)CO)C(=O)c2cc(NC(=O)Cc3ccccc3)ccc2O[C@@H]1CN(C)C(=O)Nc1ccccc1 -4.25%
C[C@H](CO)N1C[C@H](C)[C@H](CN(C)C(=O)Nc2ccccc2)Oc2ccc(NC(=O)Cc3ccccc3)cc2C1=O -7.38%
